Our source for the NF-kB reporter, IRF reporter and viability score values is the supplement of paper PMC10646978.

What all share (settings): modulator concentration 10 µM
Assay [1] has as its system RAW-Dual (murine macrophage reporter line). As to the kind of experiment: NF-kB reporter (SEAP) activity fold change vs agonist alone; higher = enhanced NF-kB activity. The method in brief:
(§1)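 In 384-well plates holding 50 000 RAW-Dual murine macrophage reporter cells per well, compound at 10 μM final was pre-incubated for 1 hour at 37 °C, after which a PRR agonist was added overnight. Supernatant SEAP read with QUANTI-Blue at 620 nm absorbance reported NF-κB, and Lucia luciferase read with QUANTI-Luc luminescence reported IRF. Fold change values come from dividing each reporter signal by the mean of agonist-only control wells on the same plate, averaged over replicate plates with propagated errors.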

For assay [2] the test system is unchanged. The assay is described as follows: IRF reporter (Lucia luciferase) activity fold change vs agonist alone; higher = enhanced IRF activity. The method in brief:
as §1

Assay [3] shares this test system. As to the kind of experiment: viability score (confluency relative to resting cells, overnight) (fraction); higher = more viable, active = viable (0.7 or more). The method, boiled down:
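Compound was added at a final 10 μM to RAW-Dual macrophages in 384-well plates and left overnight. Confluency was imaged with IncuCyte, and two masks were generated in IncuCyte software over all imaged wells. Each viability score is confluency relative to resting cells, and a compound met the cutoff only when both masks were above 70% of resting cells.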

Setting [4] is: agonist: CpG ODN 1826 0.5 ug/mL.

± gives the standard deviation.

Turning to `Clc1ccc(Cn2c(CN3CCCC3)nc3ccccc32)cc1` [Prestw-227], the NF-kB reporter was 0.369 ± 0.076 in assay [1] (setting [4]), 1.12 ± 0.1 in assay [1] (agonist: LPS 0.1 ug/mL) and 1.06 ± 0.14 in assay [1] (agonist: MPLA […]). For the same compound, the IRF reporter in assay [2] (agonist: 3'3'-cGAMP 10 ug/mL) came to 0.682 ± 0.038; in assay [2] (agonist: LPS 0.1 ug/mL), 1.07 ± 0.1; in assay [2] (agonist: MPLA […]), 1.37 ± 0.18. Moreover, the viability score in assay [3] was 0.787 (active).
With `CCCC(CCC)C(N)=O`, the NF-kB reporter in assay [1] (setting [4]) amounted to 1.09 ± 0.093; in assay [1] (agonist: LPS 0.1 ug/mL), 0.95 ± 0.083; in assay [1] (agonist: MPLA […]) it was 0.999 ± 0.023. For the same compound, the IRF reporter in assay [2] (agonist: 3'3'-cGAMP 10 ug/mL) was 1.08 ± 0.17; in assay [2] (agonist: LPS 0.1 ug/mL), 1.04 ± 0.12; in assay [2] (agonist: MPLA […]), 0.983 ± 0.19. Also, the viability score in assay [3] is 0.996 (active).
For the compound `O=C(OC(=Cc1nccn1Cc1ccc(Cl)cc1)c1ccccc1)c1ccccc1`, the NF-kB reporter in assay [1] (setting [4]) came to 0.323 ± 0.021; in assay [1] (agonist: LPS 0.1 ug/mL) it was 0.481 ± 0.05; in assay [1] (agonist: MPLA […]), 0.394 ± 0.026. In addition, the IRF reporter in assay [2] (agonist: 3'3'-cGAMP 10 ug/mL) came to 0.37 ± 0.015; in assay [2] (agonist: LPS 0.1 ug/mL) it was 1.36 ± 0.12; in assay [2] (agonist: MPLA […]) it was 1.51 ± 0.13. Moreover, the viability score in assay [3] is 0.973 (active).
For `Cc1cc(OCC(=O)NN=Cc2ccc(O)c([N+](=O)[O-])c2)ccc1Cl`, the results for the NF-kB reporter in assay [1] (setting [4]), in assay [1] (agonist: LPS 0.1 ug/mL) and in assay [1] (agonist: MPLA […]) were 1.03 ± 0.29, 1.04 ± 0.092 and 1.02 ± 0.093, respectively. The IRF reporter came out at 1 ± 0.041 in assay [2] (agonist: 3'3'-cGAMP 10 ug/mL), 1.08 ± 0.2 in assay [2] (agonist: LPS 0.1 ug/mL) and 1.13 ± 0.13 in assay [2] (agonist: MPLA […]). The viability score in assay [3] is 0.998 (active).
Regarding `COc1cccc(S(=O)(=O)NCc2sc(-c3ccccc3)nc2C)c1`, the results for the NF-kB reporter in assay [1] (setting [4]), in assay [1] (agonist: LPS 0.1 ug/mL) and in assay [1] (agonist: MPLA […]) were 1.26 ± 0.12, 1.1 ± 0.086 and 0.901 ± 0.045, respectively. Moreover, the IRF reporter is 0.922 ± 0.059 in assay [2] (agonist: 3'3'-cGAMP 10 ug/mL), 1.11 ± 0.12 in assay [2] (agonist: LPS 0.1 ug/mL) and 1.16 ± 0.28 in assay [2] (agonist: MPLA […]). In addition, the viability score in assay [3] is 0.942 (active).
As for `Cc1ccc(N2C(=O)CC(Nc3ccc(N4CCOCC4)cc3)C2=O)cc1` (stereo unspecified), the values for the NF-kB reporter in assay [1] (setting [4]), in assay [1] (agonist: LPS 0.1 ug/mL) and in assay [1] (agonist: MPLA […]) were 1.04 ± 0.11, 1.09 ± 0.09 and 0.823 ± 0.057, respectively. The IRF reporter in assay [2] (agonist: 3'3'-cGAMP 10 ug/mL) came to 0.641 ± 0.016; in assay [2] (agonist: LPS 0.1 ug/mL) it was 1.2 ± 0.16; in assay [2] (agonist: MPLA […]), 0.908 ± 0.11. Further, the viability score in assay [3] was 1.01 (active).
`Oc1ccc(O)cc1`: the NF-kB reporter in assay [1] (setting [4]) came to 1.33 ± 0.2; in assay [1] (agonist: LPS 0.1 ug/mL), 0.586 ± 0.41; in assay [1] (agonist: MPLA […]) it was 0.377 ± 0.093. The IRF reporter in assay [2] (agonist: 3'3'-cGAMP 10 ug/mL) amounted to 0.459 ± 0.018; in assay [2] (agonist: LPS 0.1 ug/mL), 0.58 ± 0.41; in assay [2] (agonist: MPLA […]), 0.211 ± 0.13. Also, the viability score in assay [3] was 0.909 (active).
As for `CCOC(=O)C(CCc1ccccc1)NC(C)C(=O)N1C(C(=O)O)CC2CCCCC21` (stereo unspecified), the NF-kB reporter came out at 0.994 ± 0.11 in assay [1] (setting [4]), 0.925 ± 0.068 in assay [1] (agonist: LPS 0.1 ug/mL) and 1.08 ± 0.1 in assay [1] (agonist: MPLA […]). In addition, the IRF reporter was determined as 0.953 ± 0.045 in assay [2] (agonist: 3'3'-cGAMP 10 ug/mL), 1.24 ± 0.2 in assay [2] (agonist: LPS 0.1 ug/mL) and 1.27 ± 0.29 in assay [2] (agonist: MPLA […]). Besides, in assay [3], the viability score was 1.05 (active).
`O=C(NCCC(CCO)c1ccccc1)Nc1c(F)cccc1F` (stereo unspecified): the NF-kB reporter in assay [1] (setting [4]) is 0.929 ± 0.078; in assay [1] (agonist: LPS 0.1 ug/mL) it was 1.02 ± 0.11; in assay [1] (agonist: MPLA […]) it was 0.898 ± 0.041. The IRF reporter worked out at 0.972 ± 0.059 in assay [2] (agonist: 3'3'-cGAMP 10 ug/mL), 1.05 ± 0.084 in assay [2] (agonist: LPS 0.1 ug/mL) and 0.978 ± 0.075 in assay [2] (agonist: MPLA […]). The viability score in assay [3] is 0.98 (active).
Consider `Cl.OC(CCN1CCCCC1)(c1ccccc1)C1CCCCC1` (stereo unspecified), for which the NF-kB reporter in assay [1] (setting [4]) stood at 0.338 ± 0.034; in assay [1] (agonist: LPS 0.1 ug/mL), 1.01 ± 0.081; in assay [1] (agonist: MPLA […]) it was 1.11 ± 0.075. Further, the IRF reporter in assay [2] (agonist: 3'3'-cGAMP 10 ug/mL) stood at 1.03 ± 0.058; in assay [2] (agonist: LPS 0.1 ug/mL), 1.11 ± 0.19; in assay [2] (agonist: MPLA […]) it was 1.08 ± 0.34. For the same compound, the viability score in assay [3] was 1.01 (active).
Consider `COc1ccc(-c2cc(=O)c3c(O)cc(O)cc3o2)cc1O`, for which the results for the NF-kB reporter in assay [1] (setting [4]), in assay [1] (agonist: LPS 0.1 ug/mL) and in assay [1] (agonist: MPLA […]) were 1.38 ± 0.11, 1.15 ± 0.056 and 1.3 ± 0.04, respectively. In addition, the results for the IRF reporter in assay [2] (agonist: 3'3'-cGAMP 10 ug/mL), in assay [2] (agonist: LPS 0.1 ug/mL) and in assay [2] (agonist: MPLA […]) were 0.641 ± 0.036, 0.426 ± 0.076 and 0.356 ± 0.063, respectively. Besides, the viability score in assay [3] was 0.985 (active).
For the compound `O=C(CCc1csc(NC(=O)c2ccco2)n1)Nc1ccc(Cl)cc1`, the NF-kB reporter in assay [1] (setting [4]) is 0.9 ± 0.069; in assay [1] (agonist: LPS 0.1 ug/mL), 0.87 ± 0.071; in assay [1] (agonist: MPLA […]), 0.973 ± 0.097. The IRF reporter in assay [2] (agonist: 3'3'-cGAMP 10 ug/mL) stood at 0.883 ± 0.045; in assay [2] (agonist: LPS 0.1 ug/mL), 1.44 ± 0.23; in assay [2] (agonist: MPLA […]), 1.55 ± 0.43. Further, in assay [3], the viability score was 0.974 (active).
For `Cc1ccc(NC(=O)c2ccccc2Oc2ccccc2)cc1`, the NF-kB reporter was determined as 0.689 ± 0.055 in assay [1] (setting [4]), 1.1 ± 0.097 in assay [1] (agonist: LPS 0.1 ug/mL) and 1.24 ± 0.059 in assay [1] (agonist: MPLA […]). Also, the IRF reporter came out at 0.881 ± 0.08 in assay [2] (agonist: 3'3'-cGAMP 10 ug/mL), 1.09 ± 0.14 in assay [2] (agonist: LPS 0.1 ug/mL) and 1.76 ± 0.41 in assay [2] (agonist: MPLA […]). The viability score in assay [3] is 1 (active).
